# According to article PMC7862700, “An all-to-all approach to the identification of sequence-specific readers for epigenetic DNA modifications on cytosine”:
# Assays:
# Assay in all cases: DAPPL (digital affinity profiling via proximity ligation, sequencing); 10 mM Tris-HCl pH 7.5, 50 mM NaCl, 1 mM DTT, 4% glycerol, room temperature, 30 min; GST-TFs on glutathione beads, 16-mer random dsDNA library, 0.1% formaldehyde crosslink after washing; high values mean tight binding
# Settings in all cases: protein: recombinant; tags: N-terminal GST; dsDNA, one strand shown
# ERF = target: T1, ERF (Homo sapiens, UniProt P50548 1-548)
# T1 sequence: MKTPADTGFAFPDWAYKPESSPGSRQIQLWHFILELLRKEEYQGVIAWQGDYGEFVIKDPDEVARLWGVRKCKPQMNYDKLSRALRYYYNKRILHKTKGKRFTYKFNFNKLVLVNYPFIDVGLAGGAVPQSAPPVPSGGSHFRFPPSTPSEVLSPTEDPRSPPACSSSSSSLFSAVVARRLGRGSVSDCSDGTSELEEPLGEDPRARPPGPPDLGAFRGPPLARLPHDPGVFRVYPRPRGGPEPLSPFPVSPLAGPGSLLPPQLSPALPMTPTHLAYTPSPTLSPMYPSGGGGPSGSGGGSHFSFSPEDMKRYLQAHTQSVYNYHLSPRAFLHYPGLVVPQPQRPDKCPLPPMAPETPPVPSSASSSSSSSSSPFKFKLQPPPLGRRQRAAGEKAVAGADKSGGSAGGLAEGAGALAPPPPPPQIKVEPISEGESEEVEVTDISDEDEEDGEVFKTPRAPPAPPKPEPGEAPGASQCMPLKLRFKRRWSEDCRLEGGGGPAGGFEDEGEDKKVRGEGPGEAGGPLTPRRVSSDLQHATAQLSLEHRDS
# How it was run: (§1)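 Binding signal is given per hexamer as its read frequency for a factor divided by its frequency in the tag-only sample. GST-fused human transcription factors were expressed in yeast, captured on glutathione beads, barcoded with DNA and pooled with that sample, then incubated with 200 nmole of a 16-mer random double-stranded DNA library in Tris/NaCl/DTT/glycerol buffer for 30 min at room temperature. The pools were then washed, crosslinked, proximity-ligated, amplified by PCR and sequenced on an Illumina NextSeq500.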
# ETV7 = target: T2, ETV7 (Homo sapiens, UniProt Q9Y603 1-341)
# T2 sequence: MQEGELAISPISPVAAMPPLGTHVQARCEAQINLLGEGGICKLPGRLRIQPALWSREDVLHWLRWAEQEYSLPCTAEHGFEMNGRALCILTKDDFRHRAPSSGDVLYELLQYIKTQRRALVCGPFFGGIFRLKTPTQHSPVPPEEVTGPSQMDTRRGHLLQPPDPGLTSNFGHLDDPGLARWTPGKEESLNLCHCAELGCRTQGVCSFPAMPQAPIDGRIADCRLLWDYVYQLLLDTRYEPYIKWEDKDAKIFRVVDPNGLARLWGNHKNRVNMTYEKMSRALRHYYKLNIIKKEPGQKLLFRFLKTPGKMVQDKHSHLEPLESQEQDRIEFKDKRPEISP
# How it was run: as §1
# ETV3 = target: T3, ETV3 (Homo sapiens, UniProt P41162-2 1-143)
# T3 sequence: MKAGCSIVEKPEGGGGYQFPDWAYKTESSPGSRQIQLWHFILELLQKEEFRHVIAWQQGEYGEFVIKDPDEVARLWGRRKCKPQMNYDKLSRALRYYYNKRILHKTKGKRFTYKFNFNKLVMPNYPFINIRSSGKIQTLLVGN
# How it was run: as §1
# ETS2 = target: T4, ETS2 (Homo sapiens, UniProt P15036 1-469)
# T4 sequence: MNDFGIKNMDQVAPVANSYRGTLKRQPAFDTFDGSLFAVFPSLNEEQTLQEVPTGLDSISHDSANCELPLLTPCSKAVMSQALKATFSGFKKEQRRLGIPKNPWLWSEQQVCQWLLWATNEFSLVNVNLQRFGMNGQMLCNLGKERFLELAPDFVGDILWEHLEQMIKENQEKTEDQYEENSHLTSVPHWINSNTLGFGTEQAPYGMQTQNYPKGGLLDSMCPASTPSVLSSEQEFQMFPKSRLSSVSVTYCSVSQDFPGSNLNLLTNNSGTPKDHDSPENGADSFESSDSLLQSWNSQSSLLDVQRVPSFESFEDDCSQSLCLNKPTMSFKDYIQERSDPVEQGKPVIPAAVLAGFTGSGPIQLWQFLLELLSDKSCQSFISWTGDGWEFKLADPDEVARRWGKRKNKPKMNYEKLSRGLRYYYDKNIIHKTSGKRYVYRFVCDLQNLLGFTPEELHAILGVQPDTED
# How it was run: as §1
# ELF5 = target: T5, ELF5 (Homo sapiens, UniProt Q9UKW6-2 1-255)
# T5 sequence: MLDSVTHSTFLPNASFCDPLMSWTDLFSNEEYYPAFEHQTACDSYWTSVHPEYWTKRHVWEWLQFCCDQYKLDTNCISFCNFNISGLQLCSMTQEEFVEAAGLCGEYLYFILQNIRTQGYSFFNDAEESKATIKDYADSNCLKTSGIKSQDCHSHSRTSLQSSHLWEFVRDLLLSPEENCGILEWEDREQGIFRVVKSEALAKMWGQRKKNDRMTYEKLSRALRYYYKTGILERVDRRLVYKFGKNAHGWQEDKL
# How it was run: as §1
# ETV6 = ETV6 (Homo sapiens, UniProt P41212 1-452)
# Sequence of ETV6 (P41212 whole entry): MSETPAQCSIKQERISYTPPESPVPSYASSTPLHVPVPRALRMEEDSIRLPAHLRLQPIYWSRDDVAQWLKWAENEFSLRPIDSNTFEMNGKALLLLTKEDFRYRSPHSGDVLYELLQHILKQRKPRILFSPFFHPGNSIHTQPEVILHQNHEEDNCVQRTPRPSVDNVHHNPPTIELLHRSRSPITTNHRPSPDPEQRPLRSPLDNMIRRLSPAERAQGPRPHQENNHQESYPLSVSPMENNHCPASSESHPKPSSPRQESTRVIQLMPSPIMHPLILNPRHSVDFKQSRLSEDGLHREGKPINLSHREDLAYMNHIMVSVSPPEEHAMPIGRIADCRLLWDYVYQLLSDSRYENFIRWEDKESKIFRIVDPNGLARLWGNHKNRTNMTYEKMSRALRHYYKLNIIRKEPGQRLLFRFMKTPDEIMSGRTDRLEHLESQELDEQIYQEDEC
# How it was run: as §1
# SPDEF = target: T6, SPDEF (Homo sapiens, UniProt O95238 1-335)
# T6 sequence: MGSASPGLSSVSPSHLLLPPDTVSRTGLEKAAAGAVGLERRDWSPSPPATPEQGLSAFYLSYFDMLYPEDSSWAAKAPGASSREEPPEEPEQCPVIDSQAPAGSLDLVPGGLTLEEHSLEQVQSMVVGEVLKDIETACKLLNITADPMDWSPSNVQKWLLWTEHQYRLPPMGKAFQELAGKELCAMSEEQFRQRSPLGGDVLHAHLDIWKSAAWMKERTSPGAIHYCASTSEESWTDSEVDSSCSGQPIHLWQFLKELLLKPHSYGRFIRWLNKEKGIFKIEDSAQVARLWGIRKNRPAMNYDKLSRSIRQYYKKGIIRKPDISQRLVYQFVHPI
# How it was run: as §1
Sequence,binding signal (ERF),binding signal (ETV7),binding signal (ETV3),binding signal (ETS2),binding signal (ELF5),binding signal (ETV6),binding signal (SPDEF)
GGCCCT,"1.02 fold enrichment (6-mer frequency, TF over GST control)","1.03 fold enrichment (6-mer frequency, TF over GST control)","1.03 fold enrichment (6-mer frequency, TF over GST control)",–,–,–,–
AGACTT,"1.02 fold enrichment (6-mer frequency, TF over GST control)","1.02 fold enrichment (6-mer frequency, TF over GST control)","1.09 fold enrichment (6-mer frequency, TF over GST control)","1 fold enrichment (6-mer frequency, TF over GST control)","1.2 fold enrichment (6-mer frequency, TF over GST control)","1.04 fold enrichment (6-mer frequency, TF over GST control)",–
TCGTAC,"1.01 fold enrichment (6-mer frequency, TF over GST control)","1.15 fold enrichment (6-mer frequency, TF over GST control)","1.02 fold enrichment (6-mer frequency, TF over GST control)","1.07 fold enrichment (6-mer frequency, TF over GST control)","1.02 fold enrichment (6-mer frequency, TF over GST control)","1.08 fold enrichment (6-mer frequency, TF over GST control)","1.06 fold enrichment (6-mer frequency, TF over GST control)"
CAGATG,"1.11 fold enrichment (6-mer frequency, TF over GST control)","1.13 fold enrichment (6-mer frequency, TF over GST control)","1.02 fold enrichment (6-mer frequency, TF over GST control)","1.05 fold enrichment (6-mer frequency, TF over GST control)",–,"1.03 fold enrichment (6-mer frequency, TF over GST control)",–
TTAGGT,"1.19 fold enrichment (6-mer frequency, TF over GST control)","1.09 fold enrichment (6-mer frequency, TF over GST control)","1.06 fold enrichment (6-mer frequency, TF over GST control)","1.13 fold enrichment (6-mer frequency, TF over GST control)","1.02 fold enrichment (6-mer frequency, TF over GST control)","1.16 fold enrichment (6-mer frequency, TF over GST control)","1.09 fold enrichment (6-mer frequency, TF over GST control)"
AATCCA,"1.11 fold enrichment (6-mer frequency, TF over GST control)","1.14 fold enrichment (6-mer frequency, TF over GST control)","1.03 fold enrichment (6-mer frequency, TF over GST control)","1.14 fold enrichment (6-mer frequency, TF over GST control)","1.05 fold enrichment (6-mer frequency, TF over GST control)","1.11 fold enrichment (6-mer frequency, TF over GST control)","1.07 fold enrichment (6-mer frequency, TF over GST control)"
GGTTTA,"1.11 fold enrichment (6-mer frequency, TF over GST control)","1.15 fold enrichment (6-mer frequency, TF over GST control)","1.1 fold enrichment (6-mer frequency, TF over GST control)","1.02 fold enrichment (6-mer frequency, TF over GST control)","1.08 fold enrichment (6-mer frequency, TF over GST control)","1.07 fold enrichment (6-mer frequency, TF over GST control)","1.1 fold enrichment (6-mer frequency, TF over GST control)"
AAACGA,"1.17 fold enrichment (6-mer frequency, TF over GST control)","1.05 fold enrichment (6-mer frequency, TF over GST control)","1.07 fold enrichment (6-mer frequency, TF over GST control)","1.15 fold enrichment (6-mer frequency, TF over GST control)","1.09 fold enrichment (6-mer frequency, TF over GST control)","1.12 fold enrichment (6-mer frequency, TF over GST control)","1.03 fold enrichment (6-mer frequency, TF over GST control)"
GCAATA,"1.03 fold enrichment (6-mer frequency, TF over GST control)","1.08 fold enrichment (6-mer frequency, TF over GST control)","1.04 fold enrichment (6-mer frequency, TF over GST control)","1.04 fold enrichment (6-mer frequency, TF over GST control)",–,"1.03 fold enrichment (6-mer frequency, TF over GST control)","1.04 fold enrichment (6-mer frequency, TF over GST control)"
GGAATT,"1.08 fold enrichment (6-mer frequency, TF over GST control)","1.15 fold enrichment (6-mer frequency, TF over GST control)","1.2 fold enrichment (6-mer frequency, TF over GST control)","1.21 fold enrichment (6-mer frequency, TF over GST control)","1.28 fold enrichment (6-mer frequency, TF over GST control)","1.14 fold enrichment (6-mer frequency, TF over GST control)","1.16 fold enrichment (6-mer frequency, TF over GST control)"
GAATTA,"1.06 fold enrichment (6-mer frequency, TF over GST control)","1.06 fold enrichment (6-mer frequency, TF over GST control)","1.1 fold enrichment (6-mer frequency, TF over GST control)","1.05 fold enrichment (6-mer frequency, TF over GST control)","1.03 fold enrichment (6-mer frequency, TF over GST control)","1.08 fold enrichment (6-mer frequency, TF over GST control)","1.01 fold enrichment (6-mer frequency, TF over GST control)"
CGCTCG,"1.2 fold enrichment (6-mer frequency, TF over GST control)",–,"1.08 fold enrichment (6-mer frequency, TF over GST control)","1.1 fold enrichment (6-mer frequency, TF over GST control)","1.03 fold enrichment (6-mer frequency, TF over GST control)","1.08 fold enrichment (6-mer frequency, TF over GST control)","1.1 fold enrichment (6-mer frequency, TF over GST control)"
GTTCGA,"1.23 fold enrichment (6-mer frequency, TF over GST control)","1.13 fold enrichment (6-mer frequency, TF over GST control)","1.06 fold enrichment (6-mer frequency, TF over GST control)","1.12 fold enrichment (6-mer frequency, TF over GST control)",–,"1.02 fold enrichment (6-mer frequency, TF over GST control)","1.01 fold enrichment (6-mer frequency, TF over GST control)"
GCCCAT,"1.05 fold enrichment (6-mer frequency, TF over GST control)",–,"1.01 fold enrichment (6-mer frequency, TF over GST control)","1 fold enrichment (6-mer frequency, TF over GST control)","1.01 fold enrichment (6-mer frequency, TF over GST control)",–,–
CGAAAT,"1.03 fold enrichment (6-mer frequency, TF over GST control)","1.11 fold enrichment (6-mer frequency, TF over GST control)","1.03 fold enrichment (6-mer frequency, TF over GST control)",–,–,–,"1.04 fold enrichment (6-mer frequency, TF over GST control)"
CAGAAT,"1 fold enrichment (6-mer frequency, TF over GST control)",–,–,–,"1.02 fold enrichment (6-mer frequency, TF over GST control)","1.02 fold enrichment (6-mer frequency, TF over GST control)","1.06 fold enrichment (6-mer frequency, TF over GST control)"
